# Reference: PubChem BioAssay AID1159580 (chemical genetic matrix, 2015)
# Among all 5,500 compounds or so, about 2,000 (36%) were called active. Another 18% or so got no clear call; they are omitted. The list shows a part of the results. Unmarked numbers belong to inactive results. No stated cut-off is given here; in the data, active means normalized growth mostly below about 0.91 (no sharp cut-off); inconclusive means no clear call, values can overlap the other calls; inactive means mostly above about 0.92.
# Assay: chemical genetic growth profiling, strain panel (AID 1159580);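 further: tested at 20 µM; growth read once vehicle control cultures reached saturation at 30 °C; 1 = growth at the plate median or of vehicle wells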
# Settings: S. cerevisiae deletion strains, growth OD
compound,measurement,setting,value
COc1cc(C)c2c(=O)cc(-c3ccccc3)oc2c1,normalized growth,"locus YJL187C, strain SWE1 (second series), stronger effect = lower value",0.954
same,normalized growth,"locus YJL187C, strain SWE1, stronger effect = lower value",0.933
same,normalized growth,"locus YJR043C, strain POL32, stronger effect = lower value",1.03
same,normalized growth,"locus YJR066W, strain TOR1, stronger effect = lower value",0.814 (active)
same,normalized growth,"locus YKL009W, strain mrt4, stronger effect = lower value",0.954
same,normalized growth,"locus YKL068W, stronger effect = lower value",0.966
same,normalized growth,"locus YKL085W, strain MDH1 (second series), stronger effect = lower value",0.965
same,normalized growth,"locus YKL085W, strain MDH1, stronger effect = lower value",0.965
same,normalized growth,"locus YKL160W, strain elf1, stronger effect = lower value",0.884 (active)
same,normalized growth,"locus YKR001C, strain vps1, stronger effect = lower value",0.982
same,normalized growth,"locus YKR026C, strain gcn3, stronger effect = lower value",0.92 (active)
same,normalized growth,"locus YKR091W, strain srl3, stronger effect = lower value",0.934
same,normalized growth,"locus YLL001W, strain dnm1, stronger effect = lower value",0.932
same,normalized growth,"locus YLL026W, stronger effect = lower value",0.944
same,normalized growth,"locus YLL041C, strain sdh2, stronger effect = lower value",0.935
same,normalized growth,"locus YLR027C, strain aat2, stronger effect = lower value",0.917 (active)
same,normalized growth,"locus YLR039C, strain RIC1, stronger effect = lower value",1.08
same,normalized growth,"locus YLR058C, strain SHM2, stronger effect = lower value",0.975
same,normalized growth,"locus YLR102C, strain apc9, stronger effect = lower value",0.974
same,normalized growth,"locus YLR113W, strain HOG1, stronger effect = lower value",0.721 (active)
same,normalized growth,"locus YLR221C, strain rsa3, stronger effect = lower value",0.887 (active)
same,normalized growth,"locus YLR258W, strain gsy2, stronger effect = lower value",0.921
same,normalized growth,"locus YLR262C, strain YPT6 (second series), stronger effect = lower value",0.757 (active)
same,normalized growth,"locus YLR262C, strain YPT6, stronger effect = lower value",1.05
same,normalized growth,"locus YLR268W, strain sec22, stronger effect = lower value",0.958
same,normalized growth,"locus YLR320W, strain mms22, stronger effect = lower value",0.728 (active)
same,normalized growth,"locus YLR330W, strain CHS5, stronger effect = lower value",0.973
same,normalized growth,"locus YLR342W, strain FKS1 (second series), stronger effect = lower value",0.979
same,normalized growth,"locus YLR342W, strain FKS1, stronger effect = lower value",0.901 (active)
same,normalized growth,"locus YLR357W, strain rsc2, stronger effect = lower value",0.87
same,normalized growth,"locus YLR370C, strain arc18, stronger effect = lower value",0.945
same,normalized growth,"locus YLR371W, strain rom2, stronger effect = lower value",0.966
same,normalized growth,"locus YLR384C, strain iki3, stronger effect = lower value",0.925
same,normalized growth,"locus YLR418C, strain cdc73, stronger effect = lower value",0.843
same,normalized growth,"locus YML016C, strain PPZ1, stronger effect = lower value",0.972
same,normalized growth,"locus YML032C, strain rad52, stronger effect = lower value",0.968
same,normalized growth,"locus YML120C, strain ndi1, stronger effect = lower value",0.941
same,normalized growth,"locus YML124C, strain tub3, stronger effect = lower value",0.973
same,normalized growth,"locus YMR058W, strain fet3, stronger effect = lower value",0.917
same,normalized growth,"locus YMR078C, strain ctf18, stronger effect = lower value",0.952
same,normalized growth,"locus YMR125W, strain sto1, stronger effect = lower value",0.929
same,normalized growth,"locus YMR129W, stronger effect = lower value",0.937
same,normalized growth,"locus YMR205C, strain PFK2, stronger effect = lower value",0.791 (active)
same,normalized growth,"locus YMR223W, strain ubp8, stronger effect = lower value",0.967
same,normalized growth,"locus YMR231W, strain pep5, stronger effect = lower value",0.951
same,normalized growth,"locus YMR307W, strain GAS1, stronger effect = lower value",1.23
same,normalized growth,"locus YNL067W, strain RPL9B, stronger effect = lower value",0.964
same,normalized growth,"locus YNL071W, strain lat1, stronger effect = lower value",0.687 (active)
same,normalized growth,"locus YNL183C, strain NPR1, stronger effect = lower value",0.796 (active)
same,normalized growth,"locus YNL209W, strain ssb2, stronger effect = lower value",0.961
same,normalized growth,"locus YNL233W, strain BNI4, stronger effect = lower value",0.952
same,normalized growth,"locus YNL248C, strain rpa49, stronger effect = lower value",0.912
same,normalized growth,"locus YNL250W, strain rad50, stronger effect = lower value",0.953
same,normalized growth,"locus YNL271C, strain bni1, stronger effect = lower value",0.944
same,normalized growth,"locus YNL298W, strain CLA4, stronger effect = lower value",0.953
same,normalized growth,"locus YNL307C, strain MCK1, stronger effect = lower value",0.918
same,normalized growth,"locus YNL322C, strain KRE1 (second series), stronger effect = lower value",0.932
same,normalized growth,"locus YNR049C, strain mso1, stronger effect = lower value",0.924
same,normalized growth,"locus YNR052C, strain pop2, stronger effect = lower value",0.958
same,normalized growth,"locus YOL006C, strain TOP1, stronger effect = lower value",0.686
same,normalized growth,"locus YOL012C, strain htz1",1.23
same,normalized growth,"locus YOL147C, strain pex11, stronger effect = lower value",0.97
same,normalized growth,"locus YOR001W, strain rrp6, stronger effect = lower value",0.932
same,normalized growth,"locus YOR061W, strain CKA2, stronger effect = lower value",0.979
same,normalized growth,"locus YOR069W, strain VPS5, stronger effect = lower value",0.979
same,normalized growth,"locus YOR070C, strain gyp1, stronger effect = lower value",0.93
same,normalized growth,"locus YOR080W, strain dia2, stronger effect = lower value",0.943
same,normalized growth,"locus YOR083W, strain WHI5, stronger effect = lower value",0.907
same,normalized growth,"locus YOR106W, strain vam3, stronger effect = lower value",0.896
same,normalized growth,"locus YOR136W, strain idh2, stronger effect = lower value",0.972
same,normalized growth,"locus YOR144C, strain elg1, stronger effect = lower value",0.968
same,normalized growth,"locus YOR184W, strain ser1, stronger effect = lower value",0.866 (active)
same,normalized growth,"locus YOR231W, strain MKK1, stronger effect = lower value",0.857 (active)
same,normalized growth,"locus YOR265W, strain rbl2, stronger effect = lower value",0.922 (active)
same,normalized growth,"locus YOR270C, strain vph1, stronger effect = lower value",0.701 (active)
same,normalized growth,"locus YOR290C, strain snf2, stronger effect = lower value",0.82 (active)
same,normalized growth,"locus YOR316C, strain cot1, stronger effect = lower value",0.966
same,normalized growth,"locus YPL051W, strain arl3, stronger effect = lower value",0.904 (active)
same,normalized growth,"locus YPL078C, strain atp4, stronger effect = lower value",0.886 (active)
same,normalized growth,"locus YPL106C, strain sse1, stronger effect = lower value",0.852
same,normalized growth,"locus YPL240C, strain hsp82, stronger effect = lower value",0.934
same,normalized growth,"locus YPL256C, strain CLN2, stronger effect = lower value",0.872
same,normalized growth,"locus YPR119W, strain clb2, stronger effect = lower value",0.973
same,normalized growth,"locus YPR141C, strain kar3, stronger effect = lower value",0.954
same,normalized growth,"locus YPR163C, strain tif3, stronger effect = lower value",0.982
same,normalized growth,"locus YPR167C, strain met16, stronger effect = lower value",0.958
same,normalized growth,"strain wtn01, stronger effect = lower value",0.968
